Laboratory results: PubChem BioAssay AID1251 (SRMLSC, 2008)
In all, about 200,000 compounds went through this assay and about 720 (0.36%) were called active. No stated cut-off is given here; in the data, active means inhibition above about 30%; inactive means the rest, inconclusive results apart. Only a selection was taken, and actives are over-represented in it overall.

assay: inhibitors of arbovirus infection in cells – cell-based, full library, 10K replicate subset, primary screen (AID 1251); details: arbovirus infection cell-based antiviral screen, at 10 µM, active compounds read high

inhibition, active:
O=C(c1ccc2ccccc2n1)N1CCN(c2ccccc2Cl)CC1 36%
Cc1cc(C)c(NC(=O)c2oc3ccccc3c2COc2ccccc2)c(C)c1 32.5%
COc1ccc(CCCc2nnc(SCc3nc4ccccc4c(=O)[nH]3)n2C)cc1 31.9%
CCCCSc1[nH]c(=O)c(C(=O)OCC)cc1C#N 39.8%
CCOC(=O)c1sc(=S)n2c1[nH]c(=O)c1ccc(C(=O)OC)cc12 32.4%
COc1ccccc1N1CCN(Cc2ccc(OC)c3ccccc23)CC1 31.9%
CC(=O)Nc1ccc(NC(=O)COc2ccccc2C(=O)Nc2cccc(Cl)c2Cl)cc1 33.1%
CCSc1nnc(NC(=O)c2ccc(C)cc2)s1 33.2%
Cc1nc(Nc2ccc3c(c2)OCCO3)c2nnn(Cc3ccccc3Cl)c2n1 51.5%
O=C(Nc1ccn(Cc2ccccc2)n1)c1n[nH]c([N+](=O)[O-])c1Cl 50.2%
CCCn1c(N)c(C(=O)CSc2nc3ccccc3c(=O)n2-c2ccc(OC)cc2)c(=O)[nH]c1=O 30.7%

inhibition, inactive:
Cc1ccc(N(CCC(=O)O)S(=O)(=O)c2cccc(C(F)(F)F)c2)cc1 5.45%
CN(C)NC(=O)C(NC(=O)c1ccc(N)cc1)C12CC3CC(CC(C3)C1)C2 (stereo not given) 5.7%
C=CCn1nc(-c2ccccc2)c2c(C)onc2c1=O 4.65%
COc1ccccc1C(=O)Nn1c(-c2cccs2)nc2ccccc2c1=O -3.21%
O=c1nc(N/N=C/c2ccco2)cn[nH]1 -4.7%
CCCCCC(=O)NC(=S)NNC(=O)c1ccc([N+](=O)[O-])cc1 -18%
O=C(CSc1ncn[nH]1)NCc1ccc2c(c1)OCO2 2.87%
COC(=O)c1ccc(NC(=O)c2cc(Cl)ccc2OC)cc1 -17.6%
Cc1cc2ccccc2n1CCC(=O)O 4.57%
CN(C)c1ccc(C(CC(=O)O)C(=O)O)cc1 (stereo not given) 2.46%
COCc1c(C(=O)OCc2c(C)noc2C)oc2ccccc12 3.37%
COc1ccc(CCNC(=O)/C(C#N)=C2\N=C(NC(=O)c3cccs3)c3ccccc32)cc1 1.79%
CCn1c(COc2c(C)cccc2C)nnc1SCc1nc2ccccc2c(=O)[nH]1 0.34%
CCOc1cc(NC(=S)NCCCN(C)C)c(OCC)cc1NC(=O)C1CC1 5.58%
CC(=O)c1sc(NC(=O)c2ccc(C)cc2)nc1C -4.42%
Cc1ccc2nsnc2c1S(=O)(=O)N1CCCC1C(=O)O (stereo not given) 1.07%
O=C(COC(=O)C12CC3CC(CC(O)(C3)C1)C2)NC12CC3CC(CC(C3)C1)C2 5.43%
CCCn1c(N)c(C(=O)CSc2nnc(-c3cccnc3)n2-c2ccc(C)cc2C)c(=O)[nH]c1=O 6.05%
Cc1c(Cl)cccc1NC(=S)NCc1ccc2c(c1)OCO2 -9.04%
COc1cc(OC)cc(C(=O)OCC(=O)Nc2sccc2C(N)=O)c1 4.53%
Cc1nc(Nc2ccc(S(=O)(=O)N3CCCC3)cc2)c2nnn(Cc3ccccc3)c2n1 -12.5%
CCn1c(Cc2ccccc2)nnc1SCc1nc2ccccc2c(=O)[nH]1 5.28%
CCC(C)NCCOCCOc1ccc(Br)cc1C (stereo not given) -28.9%
CCCCCOc1ccc(CSC2=NCCN2)cc1[N+](=O)[O-] -7.5%
CCOC(=O)C1=C(C)NC(=S)NC1c1cccs1 (stereo not given) -5%
O=C(C1=C[C@H](C2CC2)C[C@H](OCc2ccc(CO)cc2)O1)N1CCN(Cc2ccccc2)CC1 4.26%
CN(CC(=O)Nc1ccc(S(=O)(=O)N2CCCC2)cc1)Cc1ccc(Cl)c(Cl)c1 -4.82%
CC(=O)NC(NC(=S)Nc1c(C)n(C)n(-c2ccccc2)c1=O)C(Cl)(Cl)Cl (stereo not given) 7.15%
CCOc1cc(CNCc2ccccn2)ccc1OCC(=O)NC(C)(C)C -2.89%
COCCn1c(C)cc(C(=O)CSc2nc3ccccc3c(=O)n2C(C)COC)c1C (stereo not given) 8.78%
COc1ccccc1N1CCN(C(=O)c2cc(-c3ccc(Cl)c(Cl)c3)on2)CC1 2.74%
CCOC(=O)N1CCN(C(=O)Cn2cnc3ccccc3c2=O)CC1 4.88%
CCOc1ccc(Br)cc1S(=O)(=O)Nc1cccc(S(=O)(=O)N(CC)CC)c1 2.51%
COc1ccc(/C=N/NC(=O)C(C)N(c2ccc(OC)cc2)S(C)(=O)=O)cc1 (stereo not given) -1.77%
COc1cc(NC(=O)COc2ccccc2Cl)ccc1NC(=O)C(C)C -3.4%
CCOC(=O)c1oc2ccccc2c1NC(=O)c1cccs1 -1.76%
Cc1ccc(Cl)c(NC(=O)CN2CCN(C=O)CC2)c1 5.23%
Cc1ccc(C(=O)N/C(=C\c2ccco2)C(=O)N2CCSCC2)cc1C 4.17%
C/C(=N\N=C(N)N)c1ccc(Cl)cc1 -24.2%
CCOC(=O)Cn1c(N)c(C(=O)OC)sc1=S 0.02%
COc1cccc(-n2c(SCC(=O)c3c[nH]c4ccccc34)nc3ccccc3c2=O)c1 5.13%
Cc1cc(=O)[nH]c(SCC(N)=O)c1C#N 4.32%
CCNC(=S)N1CCN(c2ncccn2)CC1 -0.7%
C/C(CCc1ccccc1)=N\NC(=O)c1ccc(CN2CCOCC2)cc1 -3.19%
COc1ccccc1N1CCN(CCCCOc2ccc(F)cc2)CC1 13.4%
CCN(CC)CCNC(=O)c1ccc(NC(=O)c2c(F)cccc2Cl)cc1 -4.69%
CCSc1nnc(NC(=O)Cc2ccccc2OC)s1 3.03%
O=C(c1ccncc1)N1CCN(c2ccc3ccccc3n2)CC1 5.37%
CCN(C(=O)COC(=O)c1cc(S(=O)(=O)N2CCc3ccccc32)ccc1OC)C1CCS(=O)(=O)C1 (stereo not given) 7.54%
CCc1ccc(/C=C2\SC(N3CCOCC3)=NC2=O)cc1 -6.68%
COc1cc(NS(=O)(=O)c2ccc(NC(=O)c3ccc(S(=O)(=O)N4CCCCC4)cc3)cc2)ncn1 -0.14%
CCn1c(CSCc2c(Cl)cccc2Cl)n[nH]c1=S 10.9%
CC(C)(C)C(=O)NCCCNc1ccc([N+](=O)[O-])cc1 1.95%
O=C(CNCc1ccc(F)cc1)Nc1ccccc1-c1ccccc1 -16.4%
CC(=O)N1CCN(S(=O)(=O)c2c(F)cc(F)c(Cl)c2F)CC1 6.03%
CCOC(=O)c1sc(=S)n(-c2cccc(OC)c2)c1N 0.93%
O=c1c2c(ncn1Cc1ccccc1)nc1n2CCC1 -1.22%
CCOc1ncccc1C(=O)N(C)CC(=O)Nc1ccc(F)cc1 -2.52%
COc1ccc(CCn2ccc(O)c(Cc3ccc(Cl)cc3Cl)c2=O)cc1OC 5.76%
O=C(O)/C=C/c1cn(Cc2ccccc2)nc1-c1cccs1 9.79%
CCOC(=O)c1ccccc1N1C(=O)C2Sc3[nH]c(=O)sc3C(/C=C/c3ccccc3)C2C1=O (stereo not given) -0.3%
Cc1ccc(N2CCN(C3=NC(=O)/C(=C\c4cccs4)S3)CC2)cc1 6.43%
Cc1cc(C)c2nc(SCC(=O)N(C)C3CCS(=O)(=O)C3)cc(C)c2c1 (stereo not given) -6.1%
CNCC(O)CN1CCN(c2ccccc2OC)CC1 (stereo not given) 3.01%
COc1cccc(CNn2cn[nH]c2=S)c1OCc1ccccc1 -1.17%
Cc1ccc(-c2cc(C(F)(F)F)n3ncc(C(=O)N4CCCCC4c4cccnc4)c3n2)cc1 (stereo not given) -9.25%
CCOC(=O)C(=Cc1ccccc1OC)C(=O)OCC 1.92%
Cc1cc(C(=O)NNC(=O)CCC2CCCCC2)c(C)o1 -2.2%
CSc1ccccc1NC(=O)CN(C)CC(=O)Nc1ccc(Cl)cc1[N+](=O)[O-] 9.71%
NC(=O)CC[C@@H]1NC(=O)[C@@H]2CCCN2C(=O)c2cc([N+](=O)[O-])cc(F)c2NCCC[C@@H](C(N)=O)NC1=O 8.77%
O=C(Nc1ccn(Cc2ccc(F)cc2)n1)c1ccncc1 3.28%
COc1ccc2cc(CCl)c(Cl)nc2c1 -7.11%
Cc1ccc(N2C(=O)C(CC(=O)Nc3cccc(F)c3)N(CCc3ccncc3)C2=O)cc1 (stereo not given) 7.79%
O=C(Nc1ccn(Cc2ccccc2)n1)c1cccc(F)c1 -18.6%
CC(=O)c1cc(C#N)c(SCC(=O)C(C)(C)C)nc1C -12.4%
CCCc1nc(NCc2ccc3c(c2)OCO3)c2nnn(Cc3ccccc3Cl)c2n1 -16.2%
O=c1[nH]c(CN2CCOCC2)nc2scc(-c3ccccc3)c12 5.07%
COc1ccc2c(c1)CCC/C2=N\OC(=O)c1ccccc1F -1.6%
O=C(COc1ccccc1Cl)Nc1ccc(C(=O)c2ccc(C(=O)O)cc2)cc1 1.44%
O=C(CN(CC1CCCO1)C(=O)CNS(=O)(=O)c1ccc(F)cc1)NCc1ccco1 (stereo not given) 2.42%
N#Cc1ccc(C(=O)Nc2nc(-c3cccs3)c(C(=O)C(F)(F)F)s2)cc1 2.83%
COc1ccccc1N1CCN(C(=O)c2ccc(Cl)c(S(=O)(=O)N3CCCC3)c2)CC1 4.9%
COc1ccc(N2C(=O)C(CC(=O)Nc3ccccc3)N(Cc3ccc(OC)c(OC)c3)C2=O)cc1 (stereo not given) 0.98%
COCC(C)NCc1cc(Br)ccc1OC (stereo not given) 5.99%
